Test results reported in paper PMC7862700, “An all-to-all approach to the identification of sequence-specific readers for epigenetic DNA modifications on cytosine”.

Experiments:
Test in all cases: DAPPL (digital affinity profiling via proximity ligation, sequencing); 10 mM Tris-HCl pH 7.5, 50 mM NaCl, 1 mM DTT, 4% glycerol, room temperature, 30 min; GST-TFs on glutathione beads, 16-mer random dsDNA library, 0.1% formaldehyde crosslink after washing; high values mean tight binding
Settings in all cases: protein: recombinant; tags: N-terminal GST; dsDNA, one strand shown
ERF = target: T1, ERF (Homo sapiens, UniProt P50548 1-548)
T1 sequence: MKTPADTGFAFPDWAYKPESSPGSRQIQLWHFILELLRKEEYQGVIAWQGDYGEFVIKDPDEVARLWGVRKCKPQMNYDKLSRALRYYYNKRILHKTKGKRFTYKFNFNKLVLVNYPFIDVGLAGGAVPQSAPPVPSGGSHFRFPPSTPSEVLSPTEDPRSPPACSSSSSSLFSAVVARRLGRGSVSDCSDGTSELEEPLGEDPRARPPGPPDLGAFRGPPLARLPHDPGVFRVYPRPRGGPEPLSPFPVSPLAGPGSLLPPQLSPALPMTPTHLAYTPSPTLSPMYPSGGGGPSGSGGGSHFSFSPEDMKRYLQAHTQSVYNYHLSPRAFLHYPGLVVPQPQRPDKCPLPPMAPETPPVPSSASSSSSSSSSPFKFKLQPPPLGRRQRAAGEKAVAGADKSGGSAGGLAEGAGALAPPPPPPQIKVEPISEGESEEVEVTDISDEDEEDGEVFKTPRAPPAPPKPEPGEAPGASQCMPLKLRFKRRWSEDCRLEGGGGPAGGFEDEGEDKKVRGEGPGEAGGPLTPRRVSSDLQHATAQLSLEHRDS
How it was run: (§1)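 Each value of binding signal is a hexamer's read frequency for a factor divided by the same hexamer's frequency in the tag-only sample. Barcoded, bead-captured GST fusions of human transcription factors made in yeast were pooled with that sample and incubated with 200 nmole of a random double-stranded 16-mer DNA library in Tris/NaCl/DTT/glycerol buffer at room temperature for 30 min. Washing, 0.1% formaldehyde crosslinking, proximity ligation, PCR and Illumina NextSeq500 sequencing followed.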

ETV3L = target: T2, ETV3L (Homo sapiens, UniProt Q6ZN32 1-361)
T2 sequence: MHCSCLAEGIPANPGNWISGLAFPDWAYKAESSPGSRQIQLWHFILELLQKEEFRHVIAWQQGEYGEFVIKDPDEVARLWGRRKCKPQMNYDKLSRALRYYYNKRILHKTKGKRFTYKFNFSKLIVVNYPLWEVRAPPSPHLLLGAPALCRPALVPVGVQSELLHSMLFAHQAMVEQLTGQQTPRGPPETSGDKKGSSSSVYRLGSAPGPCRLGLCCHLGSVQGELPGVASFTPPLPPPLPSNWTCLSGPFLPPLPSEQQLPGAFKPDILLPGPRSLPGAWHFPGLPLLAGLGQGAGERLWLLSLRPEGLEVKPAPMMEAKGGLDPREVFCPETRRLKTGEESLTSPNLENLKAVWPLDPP
How it was run: as §1

ETS2 = target: T3, ETS2 (Homo sapiens, UniProt P15036 1-469)
T3 sequence: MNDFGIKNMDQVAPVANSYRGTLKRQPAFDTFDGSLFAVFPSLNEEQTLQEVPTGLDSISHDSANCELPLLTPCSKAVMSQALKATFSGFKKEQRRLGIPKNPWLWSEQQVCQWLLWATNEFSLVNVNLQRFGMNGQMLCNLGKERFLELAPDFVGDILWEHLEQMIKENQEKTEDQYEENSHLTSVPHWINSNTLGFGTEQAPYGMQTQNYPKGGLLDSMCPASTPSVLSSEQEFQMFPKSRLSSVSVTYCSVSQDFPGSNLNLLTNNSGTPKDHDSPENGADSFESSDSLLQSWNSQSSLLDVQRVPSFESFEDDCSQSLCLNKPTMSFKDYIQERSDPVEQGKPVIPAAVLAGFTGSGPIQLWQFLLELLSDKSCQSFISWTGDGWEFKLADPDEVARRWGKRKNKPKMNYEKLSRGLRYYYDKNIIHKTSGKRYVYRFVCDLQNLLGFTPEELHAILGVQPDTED
How it was run: as §1

SPDEF = target: T4, SPDEF (Homo sapiens, UniProt O95238 1-335)
T4 sequence: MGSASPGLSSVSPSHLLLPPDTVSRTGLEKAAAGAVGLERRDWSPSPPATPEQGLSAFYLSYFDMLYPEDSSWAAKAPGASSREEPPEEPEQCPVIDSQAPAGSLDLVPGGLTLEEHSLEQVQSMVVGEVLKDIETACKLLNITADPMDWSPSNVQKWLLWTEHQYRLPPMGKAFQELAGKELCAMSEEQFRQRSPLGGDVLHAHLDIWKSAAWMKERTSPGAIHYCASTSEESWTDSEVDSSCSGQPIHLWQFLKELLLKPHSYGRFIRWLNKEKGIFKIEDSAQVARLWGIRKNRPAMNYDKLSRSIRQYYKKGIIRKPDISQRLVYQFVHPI
How it was run: as §1

ETV7 = target: T5, ETV7 (Homo sapiens, UniProt Q9Y603 1-341)
T5 sequence: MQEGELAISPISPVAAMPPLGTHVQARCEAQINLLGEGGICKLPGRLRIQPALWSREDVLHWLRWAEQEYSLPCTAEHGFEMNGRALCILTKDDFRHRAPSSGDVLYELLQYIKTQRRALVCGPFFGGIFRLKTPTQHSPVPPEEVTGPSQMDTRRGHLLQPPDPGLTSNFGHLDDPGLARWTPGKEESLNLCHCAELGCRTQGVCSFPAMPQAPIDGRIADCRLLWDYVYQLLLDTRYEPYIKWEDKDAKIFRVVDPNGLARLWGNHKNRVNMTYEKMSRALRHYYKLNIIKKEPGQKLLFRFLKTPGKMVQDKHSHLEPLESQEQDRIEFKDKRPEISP
How it was run: as §1

ELF5 = target: T6, ELF5 (Homo sapiens, UniProt Q9UKW6-2 1-255)
T6 sequence: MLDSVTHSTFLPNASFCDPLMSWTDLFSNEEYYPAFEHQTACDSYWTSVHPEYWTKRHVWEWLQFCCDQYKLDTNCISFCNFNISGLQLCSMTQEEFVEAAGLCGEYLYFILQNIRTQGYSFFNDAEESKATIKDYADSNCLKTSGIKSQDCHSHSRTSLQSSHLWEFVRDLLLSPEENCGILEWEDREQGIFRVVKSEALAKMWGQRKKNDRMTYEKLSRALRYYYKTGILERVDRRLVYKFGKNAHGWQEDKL
How it was run: as §1

ETV3 = target: T7, ETV3 (Homo sapiens, UniProt P41162-2 1-143)
T7 sequence: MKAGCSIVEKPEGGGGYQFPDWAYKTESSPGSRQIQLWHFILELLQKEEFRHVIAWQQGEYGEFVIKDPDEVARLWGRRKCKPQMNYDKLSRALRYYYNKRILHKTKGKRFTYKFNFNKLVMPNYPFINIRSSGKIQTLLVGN
How it was run: as §1

ETV6 = ETV6 (Homo sapiens, UniProt P41212 1-452)
Chain of ETV6 (P41212 whole entry): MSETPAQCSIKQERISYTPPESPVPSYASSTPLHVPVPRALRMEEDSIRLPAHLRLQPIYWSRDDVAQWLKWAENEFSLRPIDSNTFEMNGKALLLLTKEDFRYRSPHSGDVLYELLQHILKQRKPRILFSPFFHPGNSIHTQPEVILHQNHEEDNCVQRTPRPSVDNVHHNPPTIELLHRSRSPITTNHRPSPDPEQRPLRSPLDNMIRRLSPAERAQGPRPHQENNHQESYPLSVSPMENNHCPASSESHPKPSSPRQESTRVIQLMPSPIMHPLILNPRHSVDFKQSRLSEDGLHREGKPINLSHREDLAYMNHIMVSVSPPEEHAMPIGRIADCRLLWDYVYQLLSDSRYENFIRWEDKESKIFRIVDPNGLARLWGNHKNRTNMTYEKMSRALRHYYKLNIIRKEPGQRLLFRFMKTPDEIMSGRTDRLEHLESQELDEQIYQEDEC
How it was run: as §1

Sequence | binding signal (ERF) | binding signal (ETV3L) | binding signal (ETS2) | binding signal (SPDEF) | binding signal (ETV7) | binding signal (ELF5) | binding signal (ETV3) | binding signal (ETV6)
CTAACG | 1.23 fold enrichment (6-mer frequency, TF over GST control) | 1.25 fold enrichment (6-mer frequency, TF over GST control) | 1.15 fold enrichment (6-mer frequency, TF over GST control) | 1.16 fold enrichment (6-mer frequency, TF over GST control) | 1.26 fold enrichment (6-mer frequency, TF over GST control) | 1.12 fold enrichment (6-mer frequency, TF over GST control) | 1.17 fold enrichment (6-mer frequency, TF over GST control) | 1.16 fold enrichment (6-mer frequency, TF over GST control)
ATCTAC | 1.44 fold enrichment (6-mer frequency, TF over GST control) | 1.36 fold enrichment (6-mer frequency, TF over GST control) | 1.32 fold enrichment (6-mer frequency, TF over GST control) | 1.24 fold enrichment (6-mer frequency, TF over GST control) | 1.21 fold enrichment (6-mer frequency, TF over GST control) | 1.3 fold enrichment (6-mer frequency, TF over GST control) | 1.2 fold enrichment (6-mer frequency, TF over GST control) | 1.29 fold enrichment (6-mer frequency, TF over GST control)
TTCCGT | 1.61 fold enrichment (6-mer frequency, TF over GST control) | 1.85 fold enrichment (6-mer frequency, TF over GST control) | 1.94 fold enrichment (6-mer frequency, TF over GST control) | 1.91 fold enrichment (6-mer frequency, TF over GST control) | 1.6 fold enrichment (6-mer frequency, TF over GST control) | 2.76 fold enrichment (6-mer frequency, TF over GST control) | 2.16 fold enrichment (6-mer frequency, TF over GST control) | 2.02 fold enrichment (6-mer frequency, TF over GST control)
TCTATA | 1.15 fold enrichment (6-mer frequency, TF over GST control) | 1.09 fold enrichment (6-mer frequency, TF over GST control) | 1.2 fold enrichment (6-mer frequency, TF over GST control) | 1.15 fold enrichment (6-mer frequency, TF over GST control) | 1.1 fold enrichment (6-mer frequency, TF over GST control) | 1.08 fold enrichment (6-mer frequency, TF over GST control) | 1.06 fold enrichment (6-mer frequency, TF over GST control) | 1.07 fold enrichment (6-mer frequency, TF over GST control)
TACAGG | 1.1 fold enrichment (6-mer frequency, TF over GST control) | 1.27 fold enrichment (6-mer frequency, TF over GST control) | 1.08 fold enrichment (6-mer frequency, TF over GST control) | 1.39 fold enrichment (6-mer frequency, TF over GST control) | 1.12 fold enrichment (6-mer frequency, TF over GST control) | 1.22 fold enrichment (6-mer frequency, TF over GST control) | 1.18 fold enrichment (6-mer frequency, TF over GST control) | 1.19 fold enrichment (6-mer frequency, TF over GST control)
TGGTTC | 1.34 fold enrichment (6-mer frequency, TF over GST control) | 1.36 fold enrichment (6-mer frequency, TF over GST control) | 1.32 fold enrichment (6-mer frequency, TF over GST control) | 1.35 fold enrichment (6-mer frequency, TF over GST control) | 1.48 fold enrichment (6-mer frequency, TF over GST control) | 1.41 fold enrichment (6-mer frequency, TF over GST control) | 1.44 fold enrichment (6-mer frequency, TF over GST control) | 1.32 fold enrichment (6-mer frequency, TF over GST control)
TTGTTG | 1.13 fold enrichment (6-mer frequency, TF over GST control) | 1.21 fold enrichment (6-mer frequency, TF over GST control) | 1.1 fold enrichment (6-mer frequency, TF over GST control) | 1.11 fold enrichment (6-mer frequency, TF over GST control) | 1.12 fold enrichment (6-mer frequency, TF over GST control) | 1.13 fold enrichment (6-mer frequency, TF over GST control) | 1.19 fold enrichment (6-mer frequency, TF over GST control) | 1.07 fold enrichment (6-mer frequency, TF over GST control)
AATGAA | 1.29 fold enrichment (6-mer frequency, TF over GST control) | 1.19 fold enrichment (6-mer frequency, TF over GST control) | 1.15 fold enrichment (6-mer frequency, TF over GST control) | 1.04 fold enrichment (6-mer frequency, TF over GST control) | 1.18 fold enrichment (6-mer frequency, TF over GST control) | 1.22 fold enrichment (6-mer frequency, TF over GST control) | 1.17 fold enrichment (6-mer frequency, TF over GST control) | 1.23 fold enrichment (6-mer frequency, TF over GST control)
GATGCG | 1.17 fold enrichment (6-mer frequency, TF over GST control) | 1.25 fold enrichment (6-mer frequency, TF over GST control) | 1.2 fold enrichment (6-mer frequency, TF over GST control) | 1.25 fold enrichment (6-mer frequency, TF over GST control) | 1.22 fold enrichment (6-mer frequency, TF over GST control) | 1.1 fold enrichment (6-mer frequency, TF over GST control) | 1.23 fold enrichment (6-mer frequency, TF over GST control) | 1.12 fold enrichment (6-mer frequency, TF over GST control)
ATGTTG | 1.24 fold enrichment (6-mer frequency, TF over GST control) | 1.23 fold enrichment (6-mer frequency, TF over GST control) | 1.22 fold enrichment (6-mer frequency, TF over GST control) | 1.31 fold enrichment (6-mer frequency, TF over GST control) | 1.43 fold enrichment (6-mer frequency, TF over GST control) | 1.15 fold enrichment (6-mer frequency, TF over GST control) | 1.33 fold enrichment (6-mer frequency, TF over GST control) | 1.22 fold enrichment (6-mer frequency, TF over GST control)
GTGGCT | 1.18 fold enrichment (6-mer frequency, TF over GST control) | 1.07 fold enrichment (6-mer frequency, TF over GST control) | 1.14 fold enrichment (6-mer frequency, TF over GST control) | 1.03 fold enrichment (6-mer frequency, TF over GST control) | 1.1 fold enrichment (6-mer frequency, TF over GST control) | 1.03 fold enrichment (6-mer frequency, TF over GST control) | 1.12 fold enrichment (6-mer frequency, TF over GST control) | 1.07 fold enrichment (6-mer frequency, TF over GST control)
CACGCC | 1.21 fold enrichment (6-mer frequency, TF over GST control) | 1.2 fold enrichment (6-mer frequency, TF over GST control) | 1.09 fold enrichment (6-mer frequency, TF over GST control) | 1.05 fold enrichment (6-mer frequency, TF over GST control) | 1.12 fold enrichment (6-mer frequency, TF over GST control) | 1.1 fold enrichment (6-mer frequency, TF over GST control) | 1.2 fold enrichment (6-mer frequency, TF over GST control) | 1.17 fold enrichment (6-mer frequency, TF over GST control)
CCGACG | 1.32 fold enrichment (6-mer frequency, TF over GST control) | 1.23 fold enrichment (6-mer frequency, TF over GST control) | 1.33 fold enrichment (6-mer frequency, TF over GST control) | 1.19 fold enrichment (6-mer frequency, TF over GST control) | 1.34 fold enrichment (6-mer frequency, TF over GST control) | 1.28 fold enrichment (6-mer frequency, TF over GST control) | 1.16 fold enrichment (6-mer frequency, TF over GST control) | 1.31 fold enrichment (6-mer frequency, TF over GST control)
ACCCAA | 1.13 fold enrichment (6-mer frequency, TF over GST control) | 1.13 fold enrichment (6-mer frequency, TF over GST control) | 1.04 fold enrichment (6-mer frequency, TF over GST control) | 1.04 fold enrichment (6-mer frequency, TF over GST control) | 1.14 fold enrichment (6-mer frequency, TF over GST control) | 1.06 fold enrichment (6-mer frequency, TF over GST control) | 1.01 fold enrichment (6-mer frequency, TF over GST control) | 1.09 fold enrichment (6-mer frequency, TF over GST control)
AATATT | 1.22 fold enrichment (6-mer frequency, TF over GST control) | 1.36 fold enrichment (6-mer frequency, TF over GST control) | 1.34 fold enrichment (6-mer frequency, TF over GST control) | 1.25 fold enrichment (6-mer frequency, TF over GST control) | 1.43 fold enrichment (6-mer frequency, TF over GST control) | 1.38 fold enrichment (6-mer frequency, TF over GST control) | 1.37 fold enrichment (6-mer frequency, TF over GST control) | 1.46 fold enrichment (6-mer frequency, TF over GST control)
